Legend:
Format in all cases: functional
Plasmodium falciparum [1] = assay: GSK_TCMDC: Inhibition of Plasmodium falciparum 3D7 in whole red blood cells, using parasite LDH activity as an index of growth. Test compounds present at 2uM
Plasmodium falciparum [2] = assay: GSK_TCMDC: Inhibition of Plasmodium falciparum Dd2 in whole red blood cells, using parasite LDH activity as an index of growth. Test compounds present at 2uM
HepG2 = assay: GSK_TCMDC: Percent inhibition of human HepG2 cell line. Test compounds present at 10uM.

| SMILES | Inhibition (Plasmodium falciparum [1]) [%] | Inhibition (Plasmodium falciparum [2]) [%] | Inhibition (HepG2) [%] |
| --- | --- | --- | --- |
| COc1ccccc1CCNc1nccc(N[C@@H](Cc2ccccc2)C(=O)NCc2cccs2)n1.O=C(O)C(F)(F)F | 90 | 79 | 34 |
| O=C1OC(c2cc3ccccc3n2S(=O)(=O)c2ccccc2)(c2cc3ccccc3n2S(=O)(=O)c2ccccc2)c2ccccc21 | 95 | 78 | 1 |
| Cc1cc(C(=O)CN2C(=O)NC3(CCCc4ccccc43)C2=O)c(C)n1Cc1ccco1 (stereo unspecified) | 90 | 0 | 11 |
| COc1cccc(OC)c1C(=O)Nc1cccc(-c2nn3ccccc3c2-c2ccnc(Nc3cccc(F)c3)n2)c1 | 95 | 38 | 3 |
| COc1ccc(Nc2nccc(N3CCC(NC(=O)c4cccc(NC(C)=O)c4)C3)n2)cc1 (stereo unspecified) | 92 | 84 | 0 |
| CNC(=O)c1cnc(Nc2ccc(N3CCN(C)CC3)cc2)nc1Nc1cccc(OC(C)C)c1.O=C(O)C(F)(F)F | 100 | 100 | 16 |
| CC(=O)c1ccc2nc[nH]c(=O)c2c1 | 96 | 99 | 79 |
| CCc1ccc(CN2CCC(CN(c3ccc(N4CCOCC4)c(F)c3)S(=O)(=O)c3ccc(C(C)(C)CC)cc3)CC2)cc1.Cl | 93 | 94 | 26 |
| CC(=O)Nc1ccc(CNCCc2ccc(NC(=O)c3cc(Cl)cc(Cl)c3)cc2)cc1 | 100 | 31 | 10 |
| O=S(=O)(c1cc2ccccc2s1)N(CCC(O)(C(F)(F)F)C(F)(F)F)Cc1cccc(O)c1 | 100 | 99 | 0 |
| O=C(Nc1cccc(-c2cccc(-c3nc4cc(C(F)(F)F)ccc4[nH]3)c2)c1)c1c[nH]cn1 | 100 | 100 | 14 |
| COc1ccc(OCCCON)cc1.Cl | 98 | 0 | 3 |
| N#Cc1ccc(N/C(=N\c2cccc(Cl)c2Cl)NCc2ccc(Cl)cc2Cl)c(O)c1 | 97 | 75 | 3 |
| COc1ccc(CCn2c(=N)c(C(=O)NCc3ccccc3)cc3c(=O)n4cccc(C)c4nc32)cc1 | 100 | 37 | 29 |
| OC1CCN(c2cc(-c3ccccn3)nc(-c3ccccn3)n2)CC1 | 83 | 97 | 43 |
| O=C(Nc1ccc(OC2CCN(Cc3ccc(F)cc3)CC2)c(Cl)c1)c1ccc(F)cc1.O=C(O)C(F)(F)F | 97 | 95 | 37 |
| Cc1ccc(C(=O)N2CCc3cc4nccc(N5CCN6CCC[C@H]6C5)c4cc32)cc1 | 95 | 13 | 5 |
| Cc1nn(-c2cccc(Cl)c2)c2c1C(C(=O)c1ccc3c(c1)OCO3)CC(=O)N2 (stereo unspecified) | 98 | 95 | 5 |
| COc1ccc2ncc(C#N)c(CCN3CCC(NCc4ccc5c(c4)NC(=O)CO5)CC3)c2c1.Cl | 99 | 43 | 25 |
| Cc1cc(NC(=O)Nc2ccc(C#N)cc2)c2ccccc2n1 | 100 | 49 | 88 |
| CC(C)CCNC(=O)[C@@H]1[C@H]2C(=O)N(C3CCCCC3)C(=O)[C@H]2[C@H]2C=C[C@@H]3C(c4ccc(C(C)(C)C)cc4)=NO[C@@H]3N21 | 96 | 48 | 0 |
| Cl.Nc1ccc(-c2nc3c(ccc4ccccc43)[nH]2)cc1 | 84 | 51 | 0 |

Source: ChEMBL document CHEMBL1157539, “Thousands of chemical starting points for antimalarial lead identification” (Nature, 2010)
